Drawing on PubChem BioAssay (EPA / NIEHS), this text covers outcome and AC50 for 21 compounds.

Assay [1] can be described thus: APR_HepG2_CellCycleArrest_1hr: Apredica 1-hour HepG2 Assay for Cell Cycle Arrest (AID 2282666). The following applies: high-content imaging, actives raise or lower the signal. The method in brief: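 Cell cycle arrest scored from nuclear DNA content (Hoechst 33342) using high-content imaging of fixed HepG2 cells after 1 h treatment across 0.39–200 uM, in duplicate. Gain or loss fitted relative to 0.5% DMSO.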

Assay [2] in a line: APR_HepG2_p53Act_1hr: Apredica 1-hour HepG2 Assay for p53 Activation (AID 2282671). To be noted: high-content imaging, actives raise or lower the signal. In a few lines: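 After 1 h exposure (0.39–200 uM, 0.5% DMSO final, duplicates), fixed HepG2 cells were labelled with anti-p53 antibody plus Hoechst nuclear stain. Fluorescence quantified by automated 20x imaging; changes fitted in both directions against DMSO.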

Assay [3] is described as follows: APR_HepG2_MitoticArrest_1hr: Apredica 1-hour HepG2 Assay for Mitotic Arrest (AID 2282672). To be noted: high-content imaging, actives raise or lower the signal. In a few lines:
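Ten-point concentration series (0.39 to 200 uM, duplicates, 0.5% v/v DMSO) applied to human HepG2 liver cells for 1 hr. High-content imaging of phospho-histone H3 and Hoechst-stained nuclei after fixation and permeabilization; DMSO-normalised bidirectional fit.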

A short description of assay [4]: APR_HepG2_P-H2AX_1hr: Apredica 1-hour HepG2 Assay for H2AX Phosphorylation (AID 2282673). The following applies: high-content imaging, actives raise or lower the signal. In a few lines:
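Phospho-H2A.x immunofluorescence (1:200, FITC secondary) plus Hoechst nuclear stain, quantified by high-content imaging in HepG2 after 1 hr compound exposure. Ten concentrations, 0.39 to 200 uM, in duplicate with 0.5% DMSO; fit both directions against DMSO.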

The nature of assay [5]: APR_HepG2_MitoMass_1hr: Apredica 1-hour HepG2 Assay for Mitochondrial Mass (AID 2282674). The following applies: high-content imaging, actives raise or lower the signal. The method in brief: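 Mitochondrial mass is taken from MitoTracker Red CMXRos (250 nM, 30 min, pre-fixation) fluorescence imaged at 20x in HepG2 cells. Exposure lasted 1 hr across ten concentrations, 0.39 to 200 uM, 0.5% DMSO; DMSO baseline, bidirectional fitting.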

Assay [6] is described as follows: APR_HepG2_MitoMembPot_1hr: Apredica 1-hour HepG2 Assay for Mitochondrial Membrane Potential (AID 2282675). To be noted: imaging, actives raise or lower the signal. In a few lines:
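Mitochondrial membrane potential read as MitoTracker Red CMXRos intensity by automated imaging of fixed HepG2 cells. Dye at 250 nM for 30 min pre-fixation; compounds 0.39 to 200 uM for 1 hour, duplicate wells, 0.5% DMSO.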

A short description of assay [7]: ACEA_ER_80hr: ACEA Biosciences xCELLigence Real-Time Cell Analysis on Estrogen Receptor Agonism for Proliferation (AID 2282667; active means hit-call score of the fitted dose curve at least 0.9, where 1 is the maximum). The following applies: T47D proliferation, impedance (xCELLigence), 80 h. In a few lines:
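T-47D cells monitored by electrical impedance (xCELLigence) with compound present throughout; 80 h timepoint, positive-direction fitting versus DMSO. Eight-point 1:4 dilutions from 100 uM final, duplicate plates.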

Assay [8] in a line: APR_HepG2_NuclearSize_1hr: Apredica 1-hour HepG2 Assay for Nuclear Size (AID 2282670). The following applies: high-content imaging, actives raise or lower the signal. The method in brief: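 Nuclear size measured by high-content imaging of Hoechst 33342 nuclear stain after formaldehyde fixation; human HepG2 line exposed 1 hr to compounds at 0.39–200 uM in 0.5% DMSO, with bidirectional curve fitting relative to DMSO.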

“And” between values parts separate entries of the source, which are not always exact repeats. Equal values may be shown once. Results filed as inconclusive are left out. The source made the active and inactive calls. How the source made its calls, unless noted: active means hit-call score of the fitted dose curve at least 0.9, where 1 is the maximum; inactive means score below 0.9.

With `c1ccc(Nc2ccccc2)cc1`, the compound was classed as inactive in assay [1], in assay [2], in assay [3], in assay [4], in assay [5] and in assay [6].

Regarding `CCC(O)=C1C(=O)CC(C(=O)O)CC1=O` (stereo unspecified), the compound was called inactive in assay [1], in assay [2], in assay [3], in assay [4] and in assay [5].

One may read the AC50 as the concentration at which the activity in the assay is half-maximal. With `CCCCCCC(C)OC(=O)COc1nc(F)c(Cl)c(N)c1Cl` (stereo unspecified), the call in assay [1], in assay [2] and in assay [3] was inactive. Besides, the half-maximal activity concentration (AC50) in assay [4] is 100 µM (active); in assay [5] it was 64 µM (active).

With `COC(=O)c1cccc(C)c1S(=O)(=O)NC(=O)Nc1nc(OCC(F)(F)F)nc(N(C)C)n1`, the compound was called inactive in assay [1], in assay [2], in assay [3], in assay [4] and in assay [5].

As for `CC(C)(C)[C@@H](O)[C@@H](Cc1ccc(Cl)cc1)n1cncn1`, the outcome in assay [1], in assay [2], in assay [3], in assay [4] and in assay [5] was inactive.

As for `CCOC(=O)C(C)Oc1ccc(Oc2nc3ccc(Cl)cc3o2)cc1` (stereo unspecified), the result in assay [1], in assay [2], in assay [3], in assay [4] and in assay [5] was inactive.

In the case of `CCCCN(CCCC)C(=S)S`, in assay [7], the AC50 was 89.4 µM (active).

Take `CCCCC(CC)COC(=O)c1ccccc1C(=O)O` (stereo unspecified): the outcome in assay [1], in assay [2], in assay [3], in assay [4] and in assay [5] was inactive.

Take `S=C(S)NCCNC(=S)S.[Mn+2].[S-]C([S-])=NCCN=C([S-])[S-].[Zn+2]`: the call in assay [1], in assay [8], in assay [3], in assay [4] and in assay [5] was inactive.

Regarding `CCCCN(CCC(=O)OCC)C(C)=O`, the compound was called inactive in assay [7].

In the case of `C[C@]12CC[C@@H]3c4ccc(O)cc4C[C@@H](CCCCCCCCCS(=O)CCCC(F)(F)C(F)(F)F)[C@H]3[C@@H]1CC[C@@H]2O` (stereo partly specified), the AC50 in assay [7] was 6.15 µM (active) and 9.53 µM (active).

Regarding `Oc1ccc(C(c2ccc(O)cc2)C(Cl)(Cl)Cl)cc1`, the compound was called inactive in assay [1], in assay [2], in assay [3], in assay [4] and in assay [5].

As for `S=C([S-])NCCNC(=S)[S-].[Mn+2]`, the call in assay [1], in assay [8], in assay [3], in assay [4], in assay [5] and in assay [6] was inactive.

Consider `CCOC(=O)c1ccc(O)cc1`, for which the concentration at half-maximal activity (AC50) in assay [7] is 11.4 µM (active) [middle of 4 runs].

With `O=C(O)c1ccccc1`, the result in assay [7] was inactive.

For the compound `CCC(C)OC(=O)N1CCCCC1CCO` (stereo unspecified), the outcome in assay [1], in assay [8], in assay [2], in assay [3], in assay [4] and in assay [5] was inactive.

On to `C#C[C@]1(O)CC[C@H]2[C@@H]3CCC4=CC(=O)CC[C@@H]4[C@H]3CC[C@@]21CC`, for which, in assay [7], the half-maximal activity concentration (AC50) is 2.58 nM (active) and 3.4 nM (active) and 143 nM (active).

`C[C@]12C[C@H](O)[C@H]3[C@@H](CCC4=CC(=O)CC[C@@]43C)[C@@H]1CC[C@@H]2C(=O)CO`: the AC50 in assay [7] is 32.8 nM (active) and 26.6 nM (active) and 102 nM (active).

For the compound `CC(C)CCCCCCc1ccc(O)cc1`, the concentration at half-maximal activity (AC50) in assay [7] is 320 nM (active) [middle of 4 runs].

Consider `c1ccc2[nH]c(-c3cscn3)nc2c1`, for which the outcome in assay [1], in assay [3], in assay [4] and in assay [5] was inactive.

As to `O=C(c1ccc(O)cc1O)c1ccc(O)cc1O`, the AC50 in assay [7] is 756 nM (active) and 805 nM (active) and 548 nM (active).
